# Records with an inconclusive call do not appear. Entries that show only a call come without a potency. The source made the active and inactive calls. Unless noted, calls follow the shape of the dose curve; as a rule, active = well fitted curve in the direction sought with a large enough effect; inconclusive = small, poorly fitted or top-dose-only effect, or another doubt; inactive = no such curve, though single readings can be large; an effect the other way counts as inactive or inconclusive.
# Columns and labels:
# [1] = target: Cytochrome P450 3A4 (Homo sapiens) (UniProt P08684); assay: qHTS Assay for Activators of Cytochrome P450 3A4 (AID 885); also: nearly all actives have a fitted effect of over 65% in size
# Chain of Cytochrome P450 3A4 (Homo sapiens) (P08684 whole entry, looked up): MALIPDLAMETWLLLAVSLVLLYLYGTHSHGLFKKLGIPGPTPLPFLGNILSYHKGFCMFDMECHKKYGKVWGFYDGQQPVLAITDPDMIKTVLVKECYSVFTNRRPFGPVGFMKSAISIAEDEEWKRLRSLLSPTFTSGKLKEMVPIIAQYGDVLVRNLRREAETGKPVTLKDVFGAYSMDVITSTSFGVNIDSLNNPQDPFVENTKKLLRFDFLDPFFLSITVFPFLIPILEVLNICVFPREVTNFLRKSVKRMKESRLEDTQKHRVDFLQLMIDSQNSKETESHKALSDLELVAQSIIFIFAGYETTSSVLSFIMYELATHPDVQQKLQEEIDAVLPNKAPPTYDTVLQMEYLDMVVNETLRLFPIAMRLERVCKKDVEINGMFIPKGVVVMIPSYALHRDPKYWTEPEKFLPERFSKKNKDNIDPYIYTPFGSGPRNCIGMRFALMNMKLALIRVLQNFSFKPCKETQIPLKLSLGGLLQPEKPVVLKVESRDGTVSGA
# Procedure, shortened: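 Human CYP3A4 dealkylates Luciferin-PPXE to luciferin, which luciferase detection converts to light. Substrate was at its KM (25uM), buffer 200mM KPO4, reaction 60 min at RT.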
# [2] = target: Ubiquitin carboxyl-terminal hydrolase 1 (Homo sapiens) (UniProt O94782); assay: Inhibitors of USP1/UAF1: Pilot qHTS (AID 504865);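 also: rhodamine fluorescence freed from ubiquitin-rhodamine substrate followed over time; top concentration of the series differs between compounds; nearly all actives have a fitted effect of over 35% in size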
# Chain of Ubiquitin carboxyl-terminal hydrolase 1 (Homo sapiens) (O94782 whole entry, looked up): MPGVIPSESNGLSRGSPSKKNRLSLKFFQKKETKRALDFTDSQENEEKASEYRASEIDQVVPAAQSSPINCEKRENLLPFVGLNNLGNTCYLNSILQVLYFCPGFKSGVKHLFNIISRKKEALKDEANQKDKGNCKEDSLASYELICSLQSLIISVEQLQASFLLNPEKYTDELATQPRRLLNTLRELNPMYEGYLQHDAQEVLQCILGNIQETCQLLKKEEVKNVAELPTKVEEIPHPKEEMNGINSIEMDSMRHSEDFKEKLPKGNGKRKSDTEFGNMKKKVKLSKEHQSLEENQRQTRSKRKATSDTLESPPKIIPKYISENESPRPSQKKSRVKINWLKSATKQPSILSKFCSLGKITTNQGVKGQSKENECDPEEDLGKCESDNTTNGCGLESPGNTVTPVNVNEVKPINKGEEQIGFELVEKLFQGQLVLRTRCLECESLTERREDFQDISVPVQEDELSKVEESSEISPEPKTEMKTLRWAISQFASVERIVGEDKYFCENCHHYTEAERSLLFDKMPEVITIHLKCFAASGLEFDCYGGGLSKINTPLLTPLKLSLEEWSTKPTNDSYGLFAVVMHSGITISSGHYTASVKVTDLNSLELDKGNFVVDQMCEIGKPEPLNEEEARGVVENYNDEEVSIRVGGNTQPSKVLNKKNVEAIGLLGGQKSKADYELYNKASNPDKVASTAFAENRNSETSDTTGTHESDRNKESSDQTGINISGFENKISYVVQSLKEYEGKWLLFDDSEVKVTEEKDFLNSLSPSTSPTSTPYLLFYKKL
# Procedure, shortened: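 Enzyme-free wells gave the negative control, while test wells held 1nM USP1/UAF1 preincubated with compound for 15 min at room temperature. Ub-Rho at 150nM final started the reaction, and fluorescence at 480/540 nm was recorded kinetically.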
# [3] = target: Cytochrome P450 3A4 (Homo sapiens) (UniProt P08684); assay: qHTS Assay for Inhibitors and Substrates of Cytochrome P450 3A4 (AID 884); also: series mostly up to about 57 µM; nearly all actives have a fitted effect of over 50% in size
# Procedure, shortened: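 Luminescent readout of luciferin produced by CYP3A4 (20 nM) dealkylation of Luciferin-PPXE, 25 uM (its KM). NADPH-driven reaction ran 60 min at RT after 10 min compound preincubation; data scaled to 57 uM ketoconazole as 100% inhibition.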
# [4] = Confirmation and Secondary Assay for Modulators of Hemoglobin Beta Chain Splicing at IVS2 654 locus (AID 910);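 also: per-well total GFP intensity by laser scanning cytometry after 2-day treatment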
# Procedure, shortened: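 HeLa cells stably carrying EGFP interrupted by mutant beta-globin IVS2-654 intron (CMV-driven) were treated with compound for 2 days at 37C; corrected splicing was scored as total peak GFP intensity per well (488 nm excitation, 500-520 nm emission).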
# [5] = Confirmation and Secondary Assay for Modulators of Hemoglobin Beta Chain Splicing at IVS2 705 locus (AID 930);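 also: HeLa cells stably expressing the EGFP-705 splicing reporter; series mostly up to about 46 µM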
# Procedure, shortened: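 HeLa cells stably carrying EGFP interrupted by mutant beta-globin IVS2-705 intron (CMV-driven) were seeded at 500 cells/well, treated next day with compound for 2 days at 37C; corrected splicing restores EGFP, read as total peak GFP intensity per well.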
# [6] = target: DNA dC->dU-editing enzyme APOBEC-3G (Homo sapiens) (UniProt Q9HC16); assay: qHTS for inhibitors of Vif-A3G interactions: Validation (AID 588379)
# Chain of DNA dC->dU-editing enzyme APOBEC-3G (Homo sapiens) (Q9HC16 whole entry, looked up): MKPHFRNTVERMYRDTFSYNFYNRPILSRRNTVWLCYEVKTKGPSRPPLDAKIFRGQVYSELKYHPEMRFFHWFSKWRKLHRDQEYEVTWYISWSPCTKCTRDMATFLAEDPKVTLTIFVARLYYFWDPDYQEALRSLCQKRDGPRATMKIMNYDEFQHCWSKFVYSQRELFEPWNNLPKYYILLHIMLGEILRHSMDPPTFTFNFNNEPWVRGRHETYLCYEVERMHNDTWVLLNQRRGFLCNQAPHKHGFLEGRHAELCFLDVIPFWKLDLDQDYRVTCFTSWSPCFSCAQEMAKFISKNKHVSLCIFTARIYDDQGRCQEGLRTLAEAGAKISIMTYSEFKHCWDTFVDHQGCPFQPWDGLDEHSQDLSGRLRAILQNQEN
# Procedure, shortened: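 Yellow fluorescence (Ex 488, Em 500-530) of Vif-coexpressing HeLa A3G-eYFP cells, scanned by Acumen cytometer, reports blocked A3G degradation. Cells plated at 700/well overnight at 37 deg C before compound addition, then a further overnight compound incubation at 37 deg C.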
# [7] = target: Bile acid receptor (Homo sapiens) (UniProt Q96RI1); assay: qHTS assay for small molecule agonists of farnesoid X receptor signaling (AID 588527; calls by dose curve; also: series mostly up to about 77 µM); details: HEK293T FXR-UAS-bla, beta-lactamase ratio, 16 h; activation: stronger effect = higher value
# Chain of Bile acid receptor (Homo sapiens) (Q96RI1 whole entry, looked up): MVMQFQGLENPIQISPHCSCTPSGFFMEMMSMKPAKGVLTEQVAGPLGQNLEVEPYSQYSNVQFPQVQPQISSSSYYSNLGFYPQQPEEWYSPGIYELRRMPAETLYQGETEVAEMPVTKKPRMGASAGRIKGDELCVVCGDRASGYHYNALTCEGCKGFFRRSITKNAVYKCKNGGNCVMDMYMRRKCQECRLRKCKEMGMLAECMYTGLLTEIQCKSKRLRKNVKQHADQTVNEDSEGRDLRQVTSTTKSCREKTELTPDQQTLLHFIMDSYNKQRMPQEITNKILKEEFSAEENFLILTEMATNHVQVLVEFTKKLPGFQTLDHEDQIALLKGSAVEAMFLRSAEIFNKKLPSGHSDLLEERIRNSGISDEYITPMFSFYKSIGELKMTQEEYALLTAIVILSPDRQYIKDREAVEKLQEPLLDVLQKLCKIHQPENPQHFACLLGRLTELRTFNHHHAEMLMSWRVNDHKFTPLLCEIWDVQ
# Procedure, shortened: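 FXR-UAS-bla HEK293T cells (10% dialyzed FBS) preincubated 5-7 h at 37 C, then compounds at up to 92 uM for 16 h at 37 C. CCF4 beta-lactamase read-out after 2 h RT. Normalized to chenodeoxycholic acid (100 uM) and DMSO; Hill fit gave EC50 and efficacy.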
# [8] = target: Bile acid receptor (Homo sapiens) (UniProt Q96RI1); assay: qHTS assay for small molecule antagonists of farnesoid X receptor signaling (AID 588526; calls by dose curve)
# Procedure, shortened: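 Concentration-response titrations were fitted to the Hill equation for half-maximal inhibition and maximal response, with data normalised to 50 uM chenodeoxycholic acid and DMSO control wells. Cells: FXR-UAS-bla HEK293T, dialyzed FBS.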
# [9] = target: Glucocorticoid receptor (Homo sapiens) (UniProt P04150); assay: qHTS assay for small molecule antagonists of glucocorticoid receptor signaling (AID 588533; active = well fitted inhibition curve with a large enough effect in the signal ratio, with a control signal flat, not every such curve was filed as active; the % refers to the signal ratio;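 also: cells stimulated with 2 nM dexamethasone as agonist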)
# Chain of Glucocorticoid receptor (Homo sapiens) (P04150 whole entry, looked up): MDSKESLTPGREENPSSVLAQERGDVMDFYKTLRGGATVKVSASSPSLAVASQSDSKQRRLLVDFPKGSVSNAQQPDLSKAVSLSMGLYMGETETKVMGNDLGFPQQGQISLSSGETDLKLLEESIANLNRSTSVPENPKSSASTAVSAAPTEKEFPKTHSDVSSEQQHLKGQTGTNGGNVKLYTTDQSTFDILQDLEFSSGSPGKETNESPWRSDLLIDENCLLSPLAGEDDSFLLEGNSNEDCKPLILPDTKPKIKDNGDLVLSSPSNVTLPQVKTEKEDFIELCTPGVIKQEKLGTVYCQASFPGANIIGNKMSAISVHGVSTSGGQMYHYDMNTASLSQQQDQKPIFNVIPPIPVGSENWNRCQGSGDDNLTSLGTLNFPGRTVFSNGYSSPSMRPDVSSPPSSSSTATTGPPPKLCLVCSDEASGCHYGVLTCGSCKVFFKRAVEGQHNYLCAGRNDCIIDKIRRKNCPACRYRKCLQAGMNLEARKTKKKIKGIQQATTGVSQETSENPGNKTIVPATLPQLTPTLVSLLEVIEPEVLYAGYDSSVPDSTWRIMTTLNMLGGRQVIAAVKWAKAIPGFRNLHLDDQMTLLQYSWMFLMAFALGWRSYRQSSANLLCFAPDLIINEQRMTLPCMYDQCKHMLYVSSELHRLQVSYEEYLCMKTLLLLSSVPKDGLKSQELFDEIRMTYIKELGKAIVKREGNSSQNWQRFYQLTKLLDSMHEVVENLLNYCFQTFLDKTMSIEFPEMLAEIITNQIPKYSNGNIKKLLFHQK
# Procedure, shortened: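 Antagonist-mode qHTS: compound titrations added to GRE-bla HeLa cells, then dexamethasone 2 nM final; 18 h, 37 C. CCF4 FRET fluorescence normalized to dexamethasone and DMSO; IC50 from Hill fit.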
# [10] = target: Peroxisome proliferator-activated receptor gamma (Homo sapiens) (UniProt P37231); assay: qHTS assay for small molecule agonists of peroxisome proliferator-activated receptor gamma signaling (AID 588536; active = well fitted curve in the direction sought with a large enough effect in the signal ratio, with a control signal flat, not every such curve was filed as active; the % refers to the signal ratio)
# Chain of Peroxisome proliferator-activated receptor gamma (Homo sapiens) (P37231 whole entry, looked up): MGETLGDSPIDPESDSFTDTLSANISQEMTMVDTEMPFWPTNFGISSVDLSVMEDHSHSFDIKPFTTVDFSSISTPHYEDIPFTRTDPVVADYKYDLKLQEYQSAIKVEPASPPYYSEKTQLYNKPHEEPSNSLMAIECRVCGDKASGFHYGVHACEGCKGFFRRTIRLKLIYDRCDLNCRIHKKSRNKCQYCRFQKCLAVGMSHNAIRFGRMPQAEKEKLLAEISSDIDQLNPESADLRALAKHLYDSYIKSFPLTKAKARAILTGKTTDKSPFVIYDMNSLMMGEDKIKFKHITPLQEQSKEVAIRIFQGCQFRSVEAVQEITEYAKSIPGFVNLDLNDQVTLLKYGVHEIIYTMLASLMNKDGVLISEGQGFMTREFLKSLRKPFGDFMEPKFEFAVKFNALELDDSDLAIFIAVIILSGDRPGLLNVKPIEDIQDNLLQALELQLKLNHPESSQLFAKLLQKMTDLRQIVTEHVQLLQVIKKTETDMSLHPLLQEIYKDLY
# Procedure, shortened: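 Cells were plated and held 6–6.5 h at 37 C, then compounds were added as a titration series. After a further 16 h, CCF4 dye was loaded for 2 h at room temperature and emission at 460/530 nm recorded.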
# [11] = target: Androgen receptor (Homo sapiens) (UniProt P10275); assay: qHTS assay for small molecule agonists of androgen receptor signaling (AID 588515; active = well fitted curve in the direction sought with a large enough effect in the signal ratio, with a control signal flat; the % refers to the signal ratio); details: AR-UAS-bla HEK293, beta-lactamase ratio, agonist 16 h; stronger effect = higher value
# Chain of Androgen receptor (Homo sapiens) (P10275 whole entry, looked up): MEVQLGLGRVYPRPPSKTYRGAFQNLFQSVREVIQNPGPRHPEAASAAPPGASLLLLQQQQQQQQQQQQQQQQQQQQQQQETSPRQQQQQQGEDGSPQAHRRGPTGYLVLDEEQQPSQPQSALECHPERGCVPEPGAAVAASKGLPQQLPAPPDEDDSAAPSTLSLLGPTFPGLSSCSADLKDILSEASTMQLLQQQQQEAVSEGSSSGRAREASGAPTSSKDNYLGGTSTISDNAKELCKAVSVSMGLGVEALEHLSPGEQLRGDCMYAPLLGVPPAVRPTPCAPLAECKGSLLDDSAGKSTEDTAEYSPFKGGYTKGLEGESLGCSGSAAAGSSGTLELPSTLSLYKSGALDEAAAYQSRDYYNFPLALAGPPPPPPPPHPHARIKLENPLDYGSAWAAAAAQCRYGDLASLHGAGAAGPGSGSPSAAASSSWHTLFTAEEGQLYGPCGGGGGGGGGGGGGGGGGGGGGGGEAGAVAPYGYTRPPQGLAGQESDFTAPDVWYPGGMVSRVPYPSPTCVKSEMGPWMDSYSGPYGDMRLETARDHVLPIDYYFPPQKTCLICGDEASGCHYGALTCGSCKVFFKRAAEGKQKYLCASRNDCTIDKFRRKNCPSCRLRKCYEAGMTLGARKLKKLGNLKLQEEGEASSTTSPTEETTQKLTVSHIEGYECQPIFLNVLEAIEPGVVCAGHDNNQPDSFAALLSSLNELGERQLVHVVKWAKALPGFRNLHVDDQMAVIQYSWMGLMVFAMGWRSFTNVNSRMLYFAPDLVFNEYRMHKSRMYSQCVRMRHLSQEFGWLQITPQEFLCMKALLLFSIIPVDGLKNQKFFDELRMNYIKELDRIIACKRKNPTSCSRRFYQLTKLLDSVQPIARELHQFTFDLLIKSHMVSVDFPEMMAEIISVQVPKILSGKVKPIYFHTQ
# Procedure, shortened: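 Stimulation of an AR-responsive β-lactamase reporter in GripTite HEK293 cells was measured after 16 h compound exposure at 37 °C, via CCF4 fluorescence after 2 h RT. EC50 from Hill fits, normalized to R1881 at 30 nM.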
# [12] = target: Androgen receptor (Homo sapiens) (UniProt P10275); assay: qHTS assay for small molecule antagonists of androgen receptor signaling (AID 588516; active = well fitted curve in the direction sought with a large enough effect in the signal ratio, with a control signal flat, not every such curve was filed as active; the % refers to the signal ratio)
# Procedure, shortened: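 Compounds tested in titration against 10 nM R1881 in AR-responsive bla reporter HEK 293 cells; CCF4 fluorescence (460/530 nm) after 16 h exposure gave IC50 and efficacy.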
# [13] = qHTS assay for small molecule antagonists of peroxisome proliferator-activated receptor delta signaling (AID 588535; active = well fitted inhibition curve with a large enough effect in the signal ratio, with a control signal flat, not every such curve was filed as active; the % refers to the signal ratio;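 as to max response: cells co-treated with a PPAR-delta agonist as stimulator during compound exposure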); details: HEK293T PPARd-UAS-bla, beta-lactamase FRET ratio, 18 h; 460 nm channel
# Procedure, shortened: (§1)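 Compounds tested in titration on PPAR-delta-UAS-bla HEK293T cells grown in charcoal/dextran-stripped serum (2%); beta-lactamase activity read via CCF4 emission at 460 and 530 nm.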
# [14] = target: Peroxisome proliferator-activated receptor delta (Homo sapiens) (UniProt Q03181); assay: as above
# Chain of Peroxisome proliferator-activated receptor delta (Homo sapiens) (Q03181 whole entry, looked up): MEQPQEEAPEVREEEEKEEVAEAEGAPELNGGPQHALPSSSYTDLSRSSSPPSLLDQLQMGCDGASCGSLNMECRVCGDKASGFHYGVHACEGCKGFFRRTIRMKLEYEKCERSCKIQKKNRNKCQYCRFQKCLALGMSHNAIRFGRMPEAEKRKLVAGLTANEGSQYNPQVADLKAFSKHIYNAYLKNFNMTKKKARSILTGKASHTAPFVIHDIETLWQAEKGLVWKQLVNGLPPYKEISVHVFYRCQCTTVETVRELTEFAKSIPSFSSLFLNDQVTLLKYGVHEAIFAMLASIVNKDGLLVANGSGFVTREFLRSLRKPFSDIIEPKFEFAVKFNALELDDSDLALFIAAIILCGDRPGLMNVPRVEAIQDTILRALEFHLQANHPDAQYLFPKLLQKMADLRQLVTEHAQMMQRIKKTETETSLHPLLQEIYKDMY
# Procedure, shortened: as §1
# [15] = target: Peroxisome proliferator-activated receptor gamma (Homo sapiens) (UniProt P37231); assay: qHTS assay for small molecule antagonists of peroxisome proliferator-activated receptor gamma signaling (AID 588537; active = well fitted inhibition curve with a large enough effect in the signal ratio, with a control signal flat, not every such curve was filed as active; the % refers to the signal ratio;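 also: reporter cells co-stimulated with 50 nM rosiglitazone agonist during compound treatment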)
# Procedure, shortened: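 HEK293 cells, PPAR-gamma-UAS-bla, 3000/well. Pre-incubation 6-6.5 h, 37 C. Compound titration with rosiglitazone 50 nM final, 16 h. CCF4 dye, 2 h RT, dual-emission fluorescence.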
# [16] = qHTS assay for small molecule agonists of the antioxidant response element (ARE) signaling pathway (AID 651741; active = well fitted activation curve with a large enough effect in the signal ratio; the % refers to the signal ratio; also: potency is read from the fitted curve at half-maximal effect)
# Procedure, shortened: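 Beta-lactamase reporter expression driven by the antioxidant response element in HepG2 cells was detected by fluorescence with LiveBLAzer B/G FRET substrate (2 h, room temperature) following 16 h compound treatment at 37 C.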
# [17] = qHTS assay for small molecule activators of the human pregnane X receptor (PXR) signaling pathway (AID 720659; call rule not given here)
# [18] = qHTS assay for small molecule activators of the nuclear factor-kappa B (NF-kB) signaling pathway (AID 651749; active = well fitted activation curve with a large enough effect in the signal ratio; the % refers to the signal ratio; also: series mostly up to about 77 µM); details: NF-kB-bla ME-180 cells, beta-lactamase FRET ratio, 16 h; activation: stronger effect = higher value
# Procedure, shortened: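 Beta-lactamase reporter expression, controlled by NF-kB response elements in ME-180 cells, was quantified fluorometrically via FRET disruption; cells at 2,000/well had been incubated with 23 nL test compound for 16 hr.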
smiles,measurement,setting,value
C=CCO[C@@H](Cn1ccnc1)c1ccc(Cl)cc1Cl,Potency,[1],inactive
same,Potency,[2],inactive
CC(=O)OC1CCC2(C)C3=C(CCC2C1(C)C)[C@@]1(C)CCC(C(C)CCC=C(C)C)[C@@]1(C)CC3 (stereo partly drawn),Potency,[3],inactive
same,Potency,[2],inactive
COc1ccc(CC2NC[C@H](O)[C@H]2OC(C)=O)cc1 (stereo partly drawn),Potency,[3],inactive
same,Potency,[4],inactive
same,outcome,[5],inactive
same,Potency,[2],inactive
CN(C)C1C(=O)C(C(N)=O)=C(O)[C@@]2(O)C(=O)C3=C(O)c4c(O)cccc4[C@@](C)(O)C3CC12 (stereo partly drawn),Potency,[3],inactive
same,Potency,[4],inactive
same,outcome,[5],inactive
same,Potency,[2],inactive
CN(C)C1C(=O)C(C(N)=O)=C(O)[C@@]2(O)C(=O)C3=C(O)c4c(O)cccc4[C@@](C)(O)C3[C@H](O)C12 (stereo partly drawn),outcome,[6],inactive
COc1ccc2c(c1OC)C(=O)O[C@@H]2C1c2cc3c(cc2CCN1C)OCO3 (stereo partly drawn),outcome,[6],inactive
C=C(C)c1ccccc1,activation,[7],-3.16% (inactive)
CC1CC[C@@]2(OC1)O[C@@H]1[C@@H](O)[C@H]3C4CC[C@H]5C[C@@H](O[C@@H]6O[C@H](CO)[C@H](O[C@@H]7O[C@H](CO)[C@@H](O)[C@H](O[C@@H]8OC[C@@H](O)[C@H](O)[C@H]8O)[C@H]7O[C@@H]7O[C@H](CO)[C@@H](O)[C@H](O[C@@H]8O[C@H](CO)[C@@H](O)[C@H](O)[C@H]8O)[C@H]7O)[C@H](O)[C@H]6O)[C@H](O)C[C@]5(C)C4CC[C@]3(C)[C@H]1[C@@H]2C (stereo partly drawn),Potency,[3],inactive
same,outcome,[6],inactive
COC(C)C(O)(C(=O)OC1=CCN2CC[C@H](O)[C@H]12)C(C)C (stereo partly drawn),Potency,[1],inactive
same,outcome,[6],inactive
COc1ccc(O)c(C(C)(C)C)c1,Potency,[8],inactive
same,activation,[7],-2.62% (inactive)
same,Potency,[9],inactive
same,Potency,[10],inactive
c1cc2c3c(cccc3c1)CC2,activation,[11],5.35% (inactive)
same,Potency,[12],inactive
same,Potency,[9],inactive
same,max response,[13],-25.4%
same,Potency,[14],inactive
same,Potency,[10],inactive
same,Potency,[15],inactive
same,Potency,[16],inactive
same,outcome,[17],inactive
CCOP(=S)(S)OCC,activation,[11],24.9% (inactive)
same,Potency,[12],inactive
same,Potency,[8],inactive
same,activation,[7],1.65% (inactive)
same,Potency,[9],inactive
same,max response,[13],11%
same,Potency,[14],inactive
same,Potency,[10],inactive
same,Potency,[16],inactive
same,outcome,[17],inactive
COCc1cnc(C2=NC(C)(C(C)C)C(=O)N2)c(C(=O)O)c1 (stereo not drawn),Potency,[12],inactive
same,Potency,[8],inactive
same,Potency,[9],inactive
same,max response,[13],-13.7%
same,Potency,[14],inactive
same,Potency,[10],inactive
same,Potency,[15],inactive
same,outcome,[17],inactive
CNC(=O)Oc1cccc2c1OC(C)(C)C2O (stereo not drawn),activation,[11],3.8% (inactive)
same,Potency,[12],inactive
same,Potency,[9],inactive
same,Potency,[10],inactive
same,Potency,[16],54.5 µM (active)
same,activation,[18],0.725% (inactive)
same,outcome,[17],inactive
C/C(=N\C(N)=O)N(C)Cc1ccc(Cl)nc1,activation,[11],-2.44% (inactive)
same,Potency,[12],inactive
same,Potency,[8],inactive
same,activation,[7],2.77% (inactive)
same,Potency,[9],inactive
same,max response,[13],39.3%
same,Potency,[14],inactive
same,Potency,[10],inactive
same,Potency,[15],inactive
same,activation,[18],-1.01% (inactive)
same,outcome,[17],inactive
COc1ccc(CC2c3cc(OC)c(OC)cc3CCN2C)cc1OC (stereo not drawn),Potency,[3],inactive
same,outcome,[6],inactive
CCCCC(CC)COC(=O)Cl (stereo not drawn),Potency,[8],inactive
same,activation,[7],1.19% (inactive)
same,Potency,[9],inactive
same,Potency,[10],inactive
same,Potency,[15],inactive
same,Potency,[16],inactive
same,activation,[18],-0.442% (inactive)
same,outcome,[17],inactive

# Source: PubChem BioAssay (NCATS)
